Source: PubChem
Rows were chosen to be rich in hits. Some 1.8% of all compounds tested hit in one or more screens of this group.
Sa RN4220 lethal: kills Staphylococcus aureus RN4220; AID 1259311; 0.33% of 330,000 active; inhibition, % (no concentration beside the values); S. aureus RN4220 growth, OD600, 16 h; in the data active means inhibition above about 85%;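 further: plate controls were untreated cells for no effect and reference antibiotic for full effect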
PriA SSB inh: K. pneumoniae PriA-SSBct interaction inhibition; AlphaScreen SSBct-PriA binding, biotinylated peptide; inhibition, % at 33 µM; 0.6% of 430,000 active; AID 1272365; in the data active means inhibition mostly above about 37%, no sharp cut-off; inactive means mostly below about 20%;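 further: plate controls were negative control peptide for no effect and reference peptide for full effect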
VHR inh abs: DUSP3 (human) phosphatase inhibition; 0.52% of 290,000 active; recombinant VHR phosphatase, pNPP absorbance; inhibition, % at 13.3 µM; in the data active means inhibition above about 50%
Target sequence (P51452 whole entry, looked up): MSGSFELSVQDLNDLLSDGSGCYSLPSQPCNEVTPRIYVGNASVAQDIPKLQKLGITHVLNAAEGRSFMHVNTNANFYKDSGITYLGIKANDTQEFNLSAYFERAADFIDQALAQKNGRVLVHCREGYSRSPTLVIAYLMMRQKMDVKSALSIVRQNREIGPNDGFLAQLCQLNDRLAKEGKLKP
PfHsp40 rescue: restores yeast growth despite PfHsp40 toxicity; S. cerevisiae expressing PfHsp40, growth rescue, ATP luminescence; growth rescue, % at 12.5 µM; 0.68% of 340,000 active; AID 504582; in the data active means growth rescue above about 28%, passing the limit was not always enough;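 further: yeast W303a lacking pdr1 and pdr3 grown in galactose medium; growth measured after three days at 30 °C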
Sa ugtP lethal: compounds lethal to S. aureus RN4220 ugtP deletion mutant | 0.54% of 330,000 active | growth inhibition, % (no concentration beside the values) | OD600 growth, 16 h; in the data active means growth inhibition above about 68%;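 further: plate controls were untreated wells for no effect and antibiotic for full effect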
Mtb hypoxia inh: inhibitors of hypoxia-regulated fluorescent reporter in Mycobacterium tuberculosis | AID 1159583 | fluorescence inhibition, % (test concentration not listed) | M. tuberculosis hypoxia-regulated fluorescent reporter, fluorescence | 0.1% of 300,000 active; in the data active means fluorescence inhibition mostly above about 23%, no sharp cut-off; inactive means mostly below about 17%
The depositor's hits bear a star; . = not tested or not shown.

SMILES | Sa RN4220 lethal | PriA SSB inh | VHR inh abs | PfHsp40 rescue | Sa ugtP lethal | Mtb hypoxia inh
COc1ccc(NC(=O)CN2CC3CCC(C)(C2)C3(C)C)cc1 (stereo unspecified) | . | 5 | . | . | . | .
Clc1ccc(CN2CCC(Cc3ccccc3)CC2)cc1 | -5 | -12 | 10 | 2 | 11 | 10
COCCCNC(=S)N(CCO)Cc1cc2cc3c(cc2[nH]c1=O)OCO3 | 0 | 0 | 52* | -1 | 3 | -11
O=c1[nH]c(=S)n(Cc2ccc(F)cc2)c(O)c1C=NCc1ccc2c(c1)OCO2 | 4 | 0 | 4 | 0 | -6 | 10
NC(=O)CC(NC(=O)c1ccccc1)c1ccc(N2CCN(c3ccccc3)CC2)c([N+](=O)[O-])c1 (stereo unspecified) | 17 | 1 | 13 | 1 | 16 | 10
CN1C(=O)C2(C(C#N)=C(N)Oc3n[nH]c(-c4ccc(Cl)cc4)c32)c2ccccc21 (stereo unspecified) | 98* | -4 | -12 | 0 | 75 | .
Cc1noc(C2CN(CCCc3ccccc3)C2)n1 | . | -11 | . | . | . | .
COc1ccc(-c2nc3ccc([N+](=O)[O-])cc3[nH]2)cc1 | 3 | 12 | 2 | 22 | 6 | 12
CN(C(=O)CSc1nnc(-c2ccccc2)n1C)C1CCS(=O)(=O)C1 (stereo unspecified) | 3 | -9 | 27 | 44* | 3 | -2
